# Among all 340,000 compounds or so, about 1,700 (0.5%) were called active. Only a selection was taken, and actives are over-represented in it overall. A number with no mark means an inactive call.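 How the source made its calls: active means compounds whose inhibition of the agonist-driven luminescence signal at 20 µM reaches about 50% (limit read from the data); inactive means the rest.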
# Molecular target: C-C chemokine receptor type 6 (Homo sapiens) (UniProt P51684)
# Experiment: CCR6 receptor antagonists, primary screen, cell-based, CHO-K1, luminescence, beta-arrestin, uHTS (AID 493098);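 further: cells stimulated with CCL20 at 14 nM final; plate controls were DMSO with CCL20 for no effect and DMSO without agonist for full effect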
# Details: CHO-K1 CCR6 PathHunter beta-arrestin, CCL20-stimulated, at 20 µM, active compounds read high
# C-C chemokine receptor type 6 (Homo sapiens), sequence (P51684 whole entry, looked up): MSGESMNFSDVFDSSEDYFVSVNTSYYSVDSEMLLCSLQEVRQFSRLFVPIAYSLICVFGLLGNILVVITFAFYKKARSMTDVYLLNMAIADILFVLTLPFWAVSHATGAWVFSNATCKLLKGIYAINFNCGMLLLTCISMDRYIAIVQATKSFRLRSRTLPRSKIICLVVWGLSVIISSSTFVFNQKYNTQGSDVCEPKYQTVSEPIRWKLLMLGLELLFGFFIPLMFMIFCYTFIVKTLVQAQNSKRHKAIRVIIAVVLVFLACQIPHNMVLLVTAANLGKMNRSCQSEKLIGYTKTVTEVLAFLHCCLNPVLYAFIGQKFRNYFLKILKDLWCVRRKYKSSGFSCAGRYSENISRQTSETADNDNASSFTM
row,Compound,inhibition
1,CC(=O)OC1C2(CC3N4C(=O)C5(CO)SSC4(CC31O)C(=O)N5C)OC(C)C(C)(C)C2=O (stereo not given),111% (active)
2,CCCOC(=O)C1C2c3ccccc3C(c3ccccc32)C1C(=O)O (stereo not given),-3.33%
3,COC(=O)[C@@H]1C(OC(=O)c2ccccc2)CC2CCC1N2C (stereo not given in full),6.3%
4,CC(Cc1cccs1)NCc1ccc(Cl)cc1 (stereo not given),13.3%
5,Cc1nn(-c2ccccc2)c(C)c1NC(=O)COC(=O)Cc1ccccc1,-2.94%

# Reference: PubChem BioAssay AID493098 (Sanford-Burnham Center for Chemical Genomics, 2011)
